Where “and” joins values, the source holds several entries; their conditions need not be identical. Equal entries are not always repeated. Inconclusive results are not listed. A number with no mark means an inactive call. Calls of active or inactive are those of the source. Calls come from the whole dose curve; as a rule, active = well fitted cell-killing curve with a large enough effect in the repeat runs; inconclusive = weak or mixed curves, or effect the other way; inactive = flat fitted curve, though single readings scatter.
test: cAMP Responsive Elements (CRE) small molecule antagonists, cell-based qHTS assay: qHTS cell viability counter screen (AID 2060913); conditions: CRE-bla HEK293T viability, CellTiter-Glo luminescence, 5 h; series mostly up to 92.4 µM; viability change, negative = cytotoxic: at the top concentration; note: nearly all actives have a fitted effect of over 40% in size
Method in brief: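 CRE-bla HEK293T cells (2,000/well, 18 h) given compound plus NKH477 0.25 uM final for 3 h at 37C; viability counter-screen by CellTiter-Glo luminescence in same wells after 30 min.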
% is set by controls: 0 for no effect and ±100 for the full control effect; potency is the fitted concentration of half-maximal effect.

Row | SMILES | viability change, negative = cytotoxic | Potency
1 | NCC1CCCC(CN)C1 (stereo not drawn) | -0.187% | 
2 | CCCCCCCCCCCCCC[N+](C)(C)C |  | 52.7 µM (active) and 48.5 µM (active)
3 | COc1cccc(OC)c1C(=O)N[C@@H]1C(=O)N2[C@@H]1SC(C)(C)[C@@H]2C(=O)O | 3.51% [at 42.5 µM] | 
4 | CC(=O)N[C@H]1[C@H]([C@H](O)[C@H](O)CO)OC(C(=O)O)=C[C@@H]1N=C(N)N | 6.15% [at 42.5 µM] | 
5 | Nc1nc(-c2ccccc2)cs1 | 2.82% | 
6 | CCCCCCCC/C=C\CCCCCCCC(=O)OCCCC | -0.67% [at 18.9 µM] | 
7 | CN1CCN(c2cc3c(cc2F)c(=O)c(C(=O)O)cn3-c2ccc(F)cc2)CC1 | 6.55% [at 42.5 µM] | 
8 | CC(C)OB(OC(C)C)OC(C)C |  | inactive
9 | C[Si](O[Si](C)(C)C)O[Si](C)(C)C |  | inactive
10 | O=C(O)c1ccco1 | 10.2% | 
11 | CC(=O)[C@@]1(O)CC[C@H]2[C@@H]3C[C@H](C)C4=CC(=O)C=C[C@]4(C)[C@@]3(F)[C@@H](O)C[C@@]21C |  | inactive
12 | CC(C)c1cccc(C(C)C)c1 |  | inactive
13 | CC1=Nc2ccc3ccccc3c2C1(C)C | -3.1% | 

Reference: PubChem BioAssay (Tox21)
